PubChem BioAssay (NCI)
Compounds without any hit were thinned out: in the full panel of roughly 83,000, 20% have a hit.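 For each line, cells grew in 96-well plates with the test compound present at a single concentration for 48 hours.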 Activity calls are given as the source filed them. The calls were made as follows: active = growth percent below 10; inactive = the rest.

Tests used:
Assay in all cases: NCI-60 one-dose screen, 48 h (100 = growth as untreated, 0 = no growth, -100 = all killed)
[1] = system: NCI-H23 lung; settings: 10 µM unless noted
[2] = system: NCI-H226 lung; settings: 10 µM unless noted
[3] = system: NCI-H322M lung; settings: 10 µM unless noted
[4] = system: HOP-62 NSCLC; settings: 10 µM unless noted
[5] = system: HOP-92 NSCLC; settings: 10 µM
[6] = system: NCI-H522 lung; settings: 10 µM
[7] = system: A549/ATCC NSCLC; settings: 10 µM unless noted
[8] = system: 786-0 renal; settings: 10 µM unless noted
[9] = system: DU-145 prostate; settings: 10 µM unless noted
[10] = system: K-562 leukemia; settings: 10 µM unless noted
[11] = system: MALME-3M melanoma; settings: 10 µM unless noted
[12] = system: MDA-MB-231 breast; settings: 10 µM unless noted
[13] = system: RXF 393 renal; settings: 10 µM unless noted
[14] = system: SF-268 CNS; settings: 10 µM unless noted
[15] = system: SF-295 CNS; settings: 10 µM unless noted
[16] = system: SF-539 CNS; settings: 10 µM unless noted
[17] = system: UACC-257 melanoma; settings: 10 µM unless noted
[18] = system: M14 melanoma; settings: 10 µM unless noted
[19] = system: COLO 205 colon; settings: 10 µM unless noted

Measured: growth

COc1cc2c(c(OC)c1OC)C(=O)CC(c1cccc(C(=O)Nc3cccc(Br)c3)c1)O2 (stereo unspecified)
inactive: [1] 97% | [2] 85.1% | [3] 81.5% | [4] 86% | [5] 55.3% | [6] 51.7% | [7] 77.9% | [8] 84% | [9] 87% | [10] 49.8% | [11] 85% | [12] 63.7% | [13] 88.8% | [14] 73.6% | [15] 86.7% | [16] 86.8% | [17] 76.8% | [18] 73.1%

Oc1ccc2ccccc2c1/C=N\Nc1ccccn1
active: [1] 0% | [2] 9.04% | [3] -12.6% | [4] -8.47% | [5] -15.1% | [6] 6.74% | [7] 8.68% | [8] -29.3% | [9] 4.84% | [15] -42.7% | [16] -4.88% | [18] -22.5%
inactive: [19] 91% | [10] 16.1% | [12] 25.1% | [13] 18.3% | [14] 16.8% | [17] 12.9%

CCCCCN1CCN(C(CC(=O)c2ccccc2)C(=O)c2ccccc2)CC1 (stereo unspecified)
active: [6] 1.49%
inactive: [1] 98.8% | [2] 103% | [3] 101% | [4] 101% | [5] 83.4% | [7] 101% | [8] 102% | [19] 55.1% | [9] 69.1% | [10] 11.2% | [11] 50.4% | [13] 111% | [14] 91.5% | [15] 105% | [16] 110% | [17] 107% | [18] 97.6%

Cc1ccc(S(=O)(=O)Nc2cccc(Cn3c(=O)[nH]c4ccc(Oc5ncccn5)cc4c3=O)c2)cc1
inactive: [1] 85.4% | [2] 86.1% | [3] 79.9% | [4] 72.2% | [5] 62.9% | [6] 33.6% | [7] 90.7% | [8] 95.9% | [9] 95.6% | [10] 26.6% | [11] 59.8% | [12] 77.4% | [13] 80.5% | [14] 82.3% | [15] 74.4% | [16] 71.7% | [17] 73.3% | [18] 59.1%

Cc1ccc(CC(=O)O)c(C)c1
inactive: [1] 91.3% | [2] 99.8% | [3] 108% | [4] 99.6% | [5] 98.5% | [6] 85% | [7] 94.5% | [8] 105% | [19] 113% | [9] 107% | [10] 104% | [11] 110% | [12] 105% | [13] 121% | [14] 96.3% | [15] 97.1% | [16] 106% | [17] 91.7% | [18] 102%

CCS(=O)(=O)N[C@@H]1O[C@H](COC(C)=O)C(OC(C)=O)[C@H](OC(C)=O)C1OC(C)=O (stereo partly specified)
inactive: [1] 102% | [2] 109% | [3] 115% | [4] 87.8% | [5] 95.4% | [6] 83.7% | [7] 88.7% | [8] 104% | [19] 113% | [9] 105% | [10] 99.4% | [11] 115% | [12] 110% | [13] 88.1% | [14] 94.4% | [15] 111% | [16] 95.1% | [18] 109%

CCCNC(=O)Oc1ccc(/C(=C(/C)Cc2ccc(OC)cc2)c2ccc(OCCN3CCCCC3)cc2)cc1
inactive: [1] 90.8% | [2] 95.1% | [3] 81.5% | [4] 84.9% | [5] 61% | [6] 84.8% | [7] 84.4% | [8] 81.8% | [19] 79% | [9] 97% | [10] 50.8% | [11] 112% | [12] 79.5% | [13] 88.7% | [14] 81.8% | [15] 102% | [16] 94% | [17] 93.7% | [18] 85.6%

CN1CCN(Cc2ccc(NC(=O)c3cncc(C#Cc4c(N)ncc5ccc(F)cc45)c3)cc2C(F)(F)F)CC1
inactive: [1] 30.6% | [3] 27.7% | [4] 22.1% | [6] 49.7% | [7] 26.5% | [9] 46.2% | [14] 35.7% | [15] 52.2%
active: [2] 8.85% | [5] -22.7% | [8] -71.9% | [10] -33.4% | [11] -80.7% | [12] -38.4% | [13] -73.8% | [16] -68.2% | [17] -55.9% | [18] -73.7%

COc1cccc(CNC(=O)c2cccc(C3CC(=O)c4c(cc(OC)c(OC)c4OC)O3)c2)c1 (stereo unspecified)
inactive: [1] 99.1% | [2] 78.2% | [3] 86.6% | [4] 66.7% | [5] 19.8% | [6] 24.9% | [7] 80.8% | [8] 24.8% | [9] 101% | [10] 10.7% | [11] 71.3% | [12] 76.8% | [13] 84.3% | [14] 78.7% | [15] 84.1% | [16] 35.4% | [17] 67.8% | [18] 41%

O=C(Nc1cccc(Cn2c(=O)[nH]c3ccc(Oc4ncccn4)cc3c2=O)c1)c1ccc(Cl)cc1
active: [10] 4.84%
inactive: [1] 46.9% | [2] 34.6% | [3] 61.5% | [4] 55.2% | [5] 52.8% | [6] 50.5% | [7] 46.9% | [8] 70.5% | [9] 62.3% | [11] 41% | [12] 53.6% | [13] 51.4% | [14] 56.8% | [15] 39.4% | [16] 59.2% | [17] 25.9% | [18] 57.8%

O=C(Nc1cccc(Cn2c(=O)[nH]c3ccc(Oc4ncccn4)cc3c2=O)c1)c1cc(Cl)cc(Cl)c1
active: [10] 4.32%
inactive: [1] 74.1% | [2] 44.2% | [3] 57.7% | [4] 71.6% | [5] 44.1% | [6] 49.3% | [7] 56% | [8] 72.6% | [9] 68% | [11] 30.5% | [12] 39.3% | [13] 31.9% | [14] 69.1% | [15] 64.6% | [16] 11.8% | [17] 68.4% | [18] 73%

Cc1ccc(C(=O)Nc2ccc(CN3CCN(C)CC3)c(C(F)(F)F)c2)cc1C#Cc1cncc2ncccc12
inactive: [15] 27.3%
active: [1] -84.3% | [2] 5.51% | [3] -95.8% | [4] -11.7% | [5] -30.7% | [6] 2.81% | [7] -82.1% | [8] -70.5% | [9] -88.1% | [10] -67.4% | [11] -88.9% | [12] -97% | [13] -95.7% | [14] -70.6% | [16] -98.2% | [17] -64% | [18] -89.5%

CCCCN(CCCC)CCCNc1c2c(nc3ccc(Cl)cc13)CCCC2
active: [8] -69.6%
inactive: [1] 82% | [2] 100% | [3] 95.4% | [4] 86.6% | [5] 73.5% | [6] 80.1% | [7] 94.6% | [19] 77.4% | [9] 107% | [10] 72.8% | [11] 126% | [12] 70.5% | [13] 109% | [14] 92.3% | [15] 90.1% | [16] 100% | [17] 105% | [18] 98%

Cc1ncc(C(=O)Nc2ccc(CN3CCN(C)CC3)c(C(F)(F)F)c2)cc1C#Cc1cnc(NC2CC2)c2ncccc12
inactive: [2] 39.7% | [4] 16.9% | [5] 33.4%
active: [1] -70.8% | [3] -87.7% | [6] -76.4% | [7] -91.5% | [8] -85.2% | [9] -83.1% | [10] -56.8% | [11] -88.5% | [12] -97.3% | [13] -90.6% | [14] -72.7% | [15] -91.8% | [16] -98.3% | [17] -65% | [18] -89.8%

COc1ccc2cc(C(C)C(=O)Nc3ccc(S(=O)(=O)Nc4cc(C)on4)cc3)ccc2c1 (stereo unspecified)
inactive: [1] 101% | [2] 106% | [3] 108% | [4] 88.5% | [5] 102% | [6] 89.7% | [7] 86.2% | [8] 102% | [19] 115% | [9] 115% | [10] 95% | [11] 115% | [12] 117% | [13] 92% | [14] 100% | [15] 105% | [16] 97.4% | [18] 103%

COc1cc2oc(-c3ccc(NC(=O)c4ccccc4)cc3)cc(=O)c2c(OC)c1OC
inactive: [1] 82.4% | [2] 85.4% | [3] 69.4% | [4] 90.3% | [5] 69.2% | [6] 70.2% | [7] 80.3% | [8] 90.4% | [9] 82.3% | [10] 102% | [11] 74.8% | [12] 74.9% | [13] 90.2% | [14] 77.5% | [15] 77.4% | [16] 81.6% | [17] 97.3% | [18] 92.8%
